Screening data (PubChem)
Myeloid diff 2: induction of myeloid progenitor differentiation, primary screen, cell-based, flow cytometry, MLPCN library | ER-HoxA9 myeloid progenitors, lysozyme-GFP differentiation | calls only at 10 µM | actives 1% (n = 360,000) | AID 624256, 2012;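 active = normalized GFP-positive differentiation at or above the plate's own cutoff, the solvent-only control mean plus 3 SD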;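 also: cells exposed to compound for four days before flow analysis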
CRFBP-R2 agonist: agonists of CRF-BP/CRF-R2 complex, primary screen, cell-based, HEK293, calcium dye fluorescence, uHTS | CRF-binding protein / CRF receptor 2 complex (human) | calcium dye fluorescence (FLIPR); percent of saturating CRF peptide response | activation, % at 13.2 µM | actives 0.46% (n = 350,000) | AID 588473, 2011;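 active = activation of at least 50%, plus an integration ratio under a set limit after plate pattern correction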;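 also: plate controls were neutral control wells without compound for no effect and CRF at EC100 for full effect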
TPT1 inh: Candida albicans TPT1 enzyme inhibitors, primary screen, biochemical, fluorescence polarization | tRNA 2'-phosphotransferase TPT1 (Candida albicans SC5314) | actives 0.81% (n = 300,000) | inhibition, % at 5 µM | recombinant caTPT1, FP RNA substrate dephosphorylation;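 active = inhibition above the mean of all tested compounds plus 3 SD, set per screening campaign, cut at about 24% in these data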;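 also: plate controls were DMSO alone for no effect and ferristatin control at 100 nM for full effect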
IDE act: human IDE activators in live cells, primary screen, fluorescence polarization, HEK cells, FAbeta-B substrate. actives 0.073% (n = 340,000). FAbeta-B cleavage; 0% vehicle, 100% cell-free pure enzyme wells. activation, % at 5.96 µM. Insulin-degrading enzyme (Homo sapiens), P14735;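 active = activation above the mean of all tested compounds plus 3 SD, set per screening campaign, cut at about 17% in these data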
Target sequence (P14735 whole entry, looked up): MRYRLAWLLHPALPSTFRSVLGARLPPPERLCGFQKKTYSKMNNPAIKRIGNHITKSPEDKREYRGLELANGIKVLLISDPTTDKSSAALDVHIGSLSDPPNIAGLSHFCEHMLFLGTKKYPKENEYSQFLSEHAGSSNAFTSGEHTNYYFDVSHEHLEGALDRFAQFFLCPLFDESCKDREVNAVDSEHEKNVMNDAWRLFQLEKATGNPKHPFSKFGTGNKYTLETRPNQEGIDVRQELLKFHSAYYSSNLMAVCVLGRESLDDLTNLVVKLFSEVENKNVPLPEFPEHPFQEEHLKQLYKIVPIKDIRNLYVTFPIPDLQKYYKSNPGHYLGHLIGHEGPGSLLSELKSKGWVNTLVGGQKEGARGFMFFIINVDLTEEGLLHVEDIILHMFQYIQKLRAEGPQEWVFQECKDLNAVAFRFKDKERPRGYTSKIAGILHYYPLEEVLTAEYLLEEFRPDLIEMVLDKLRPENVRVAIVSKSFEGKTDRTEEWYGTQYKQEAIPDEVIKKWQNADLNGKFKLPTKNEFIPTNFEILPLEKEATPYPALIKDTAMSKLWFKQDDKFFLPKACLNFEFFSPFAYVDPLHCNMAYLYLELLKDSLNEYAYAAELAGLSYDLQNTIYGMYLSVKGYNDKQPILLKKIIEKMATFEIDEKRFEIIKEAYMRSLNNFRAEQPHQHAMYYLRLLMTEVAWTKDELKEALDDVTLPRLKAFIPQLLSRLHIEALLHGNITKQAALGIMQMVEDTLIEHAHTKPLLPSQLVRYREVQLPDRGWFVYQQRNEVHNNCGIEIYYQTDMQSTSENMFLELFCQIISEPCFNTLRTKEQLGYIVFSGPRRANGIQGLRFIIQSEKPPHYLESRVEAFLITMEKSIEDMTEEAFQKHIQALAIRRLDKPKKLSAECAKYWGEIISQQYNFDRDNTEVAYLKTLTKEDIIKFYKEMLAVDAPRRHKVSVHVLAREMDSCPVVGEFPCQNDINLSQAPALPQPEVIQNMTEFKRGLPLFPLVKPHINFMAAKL
CRFR2-BP antag: antagonists of CRF-BP/CRF-R2 complex, primary screen, cell-based, HEK293, calcium dye fluorescence, uHTS; inhibition, % at 11.8 µM; CRF-induced calcium fluorescence; actives 0.59% (n = 350,000);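 active = inhibition of the ligand-induced calcium signal above about 50% at the single tested concentration, limit read from the data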
IDE cell inh: human IDE inhibitors in live cells, primary screen, fluorescence polarization, HEK cells, FAbetaB substrate; Insulin-degrading enzyme (Homo sapiens), P14735; FAbetaB cleavage; inhibition, % at 5.59 µM; actives 0.41% (n = 320,000); AID 434962, 2010;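 active = percent inhibition above the average of all tested compounds plus 3 SD, set per screening campaign, cut at about 16% in these data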;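 also: IDE supplied by intact live HEK cells; FP after avidin binding of uncleaved biotin substrate so inhibition keeps polarization high; 0% = DMSO wells and 100% = 60 µM reference IDE inhibitor Ii1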
An asterisk follows results filed as active; i = inactive; x = no result given; + = active, no number. Rows were chosen to be rich in hits. Some 2.6% of all compounds tested hit in one or more screens of this group.

SMILES	Myeloid diff 2	CRFBP-R2 agonist	TPT1 inh	IDE act	CRFR2-BP antag	IDE cell inh
O=C(CSC1=NNC(c2ccccn2)S1)Nc1cccc(Cl)c1 (centres undefined)	i	0.1	-1.1	x	-5.6	4.3
Cc1ccc(C[n+]2ccccc2)cc1	+	-0.5	-2.2	-5.9	0.6	-1.2
Cc1cccc(NC(=O)CCS(=O)(=O)c2ccc3c(c2)NC(=O)CS3)n1	i	2.0	-1.5	-3.5	-6.4	3.8
c1ccc2cc(C3OCC4(CCCC4)CO3)ccc2c1	i	2.0	x	x	-5.0	x
O=C(c1cccc(S(=O)(=O)N2CCOCC2)c1)N(Cc1ccc(F)cc1)Cc1ccco1	i	-1.0	-0.7	2.2	55.2*	-1.9
Cc1ccc(N2CCN(c3ccc(C)cc3)C(CC(=O)O)C2=O)cc1 (centres undefined)	+	-1.9	-0.9	-0.4	11.6	0.3
Cc1ccc(NC(=O)CSc2nnc(C)n2CC2CCCO2)cc1 (centres undefined)	+	-0.7	-0.5	-2.5	7.0	0.9
O=C(Nc1ccc(Cl)cc1F)C1CCCN(C2=NS(=O)(=O)c3ccccc32)C1 (centres undefined)	i	-0.6	x	-1.6	17.7	x
Fc1ccc(C2CCCCN2Cc2nc(CC3CC3)no2)cc1 (centres undefined)	i	0.7	5.4	4.8	-0.1	-1.1
O=C(O)c1ccccc1C(=O)c1ccc(Br)s1	i	7.7	16.3	1.9	-0.9	2.4
CO[C@H]1CC[C@@]2(C)[C@@H](CC[C@@H]3[C@@H]2CC[C@@]2(C)[C@H]3C[C@H](C(=O)N[C@@H](CCCN=C(N)N)C(=O)NCC(=O)N[C@@H](CC(=O)O)C(N)=O)O[C@]23CCCO3)C1	i	5.1	x	2.9	8.7	x
CC(C)N1CCc2c(sc(NC(=O)c3ccco3)c2C(N)=O)C1	+	27.2	12.3	2.8	4.8	-2.4
O=C1/C(=C\c2cccc(O)c2O)SC(=S)N1Cc1ccccc1	i	-0.9	4.8	-27.5	-27.9	9.2
O=C(O)C1=NN(c2cc(Cl)c(S(=O)(=O)O)cc2Cl)C(=O)C1	i	-3.1	x	4.5	8.7	x
O=C(CN(C(=O)CNC(=O)c1ccco1)c1ccc(F)cc1)NC1CCCCC1	i	-0.4	0.2	4.6	7.2	-5.9
C#CCOCCOCCOCCNc1nc(N2CCN(C(=O)CCCCCCCCCCNC(=O)Cn3cc(CCCCCN)nn3)CC2)nc(N2CCN(C(=O)CCCCCCCCCCNC(=O)[C@H]([C@@H](C)CC)n3cc(CCCCCN)nn3)CC2)n1	i	89.2*	-0.3	24.6*	-60.7	-1.6
COc1ccc(CCC(=O)Nc2cccc(S(=O)(=O)N(C)C)c2)cc1OC	i	-0.5	-2.3	3.0	-3.6	1.3
Cc1ccccc1C(=O)Nc1cccc(C(=O)N/N=C/c2cc(Cl)cc([N+](=O)[O-])c2O)c1	i	-1.7	0.3	-4.1	25.6	-4.2
O=C1CC2(CCCC2)CC(=O)N1c1ccccc1	i	-0.8	0.4	30.2*	10.5	-0.9
O=C(Nc1nc(-c2cccs2)cs1)c1cccc(S(=O)(=O)N2CCCCCC2)c1	+	-0.7	-0.2	0.0	6.2	0.8
Cc1ccc(NC(=O)c2ncn(CCCNCC3CCCO3)n2)cc1C (centres undefined)	i	-1.3	x	0.9	81.3*	x
O=C(NCc1ccccn1)c1cc(-c2ccc(-c3ccccc3)cc2)nc2ccccc12	+	1.5	0.3	1.1	-11.0	3.4
O=C1C(Cc2ccc3[nH]ccc3c2)NC(=S)N1c1ccccc1 (centres undefined)	i	0.2	5.9	-2.4	-7.2	1.8
CN(C)S(=O)(=O)c1cccc(NC(=O)c2sccc2-c2ccccc2)c1	+	0.3	x	0.1	-0.8	x
O=C(Cc1ccc(F)cc1)N1CCN(c2ccc([N+](=O)[O-])cc2)CC1	+	-2.8	x	0.3	30.5	x
SMILES	Myeloid diff 2	CRFBP-R2 agonist	TPT1 inh	IDE act	CRFR2-BP antag	IDE cell inh
CCCC(=O)N1CCc2cc(-c3nc(N)sc3C)ccc21	i	-2.3	-4.5	2.1	50.8*	2.6
O=C(Nc1scc(-c2ccc(Br)cc2)c1C(=O)O)c1ccccc1F	i	-0.2	0.0	4.5	56.4*	-0.8
Cc1ccccc1C1C(C#N)=C2N=C(N)c3c(sc4c3CCCCC4)N2C2=C1C(=O)CC(C)(C)C2 (centres undefined)	+	10.3	-3.9	-15.8	-29.6	-0.1
COc1ccc(CN2C(=O)c3ccccc3C2c2nnnn2-c2ccc3c(c2)OCCO3)cc1OC (centres undefined)	i	x	x	x	x	x
CC(C)(C)n1nnnc1C(c1ccccc1)N1CCN(C/C=C/c2ccccc2)CC1 (centres undefined)	+	x	x	x	x	x
Cn1cc(CN2C[C@H]3CC[C@H]2C3)c(-c2ccccc2F)n1	i	-0.3	4.4	-2.0	33.2	3.1
Cc1ccc(NC(=O)Cn2nnc(C(=O)NCc3ccccc3)c2N)cc1C	i	-1.7	-1.0	-1.0	3.4	5.3
COc1ccc(N2C(=O)CSC23C(=O)N2c4c(cccc43)C(C)=CC2(C)C)cc1 (centres undefined)	i	-5.8	4.3	5.8	84.0*	2.2
N#CC1(NC(=O)CSc2nnc(-c3ccccc3F)o2)CCCCC1	i	-0.1	2.5	-3.2	-0.1	0.0
COc1ccc(NCC(=O)Nc2cccc(C(F)(F)F)c2)cc1S(=O)(=O)N1CCOCC1	i	-1.7	x	-2.2	1.3	1.9
Cc1ccc(-c2n[nH]c(=S)n2/N=C/c2c(C)nn(-c3ccccc3)c2C)cc1	i	-1.0	20.4	-6.2	18.2	4.7
CCCOc1ccc(-c2cc(C(F)(F)F)c(C#N)c(SCC(=O)O)n2)cc1	i	-5.2	-0.4	-3.0	8.1	-1.5
O=C(c1cccc(N2C(=O)c3ccccc3C2=O)c1)N1CCCCCC1	i	-4.5	-0.4	-3.3	15.2	6.8
O=CN/N=C/c1c(O)ccc2ccccc12	i	87.9*	2.6	-2.1	-62.5	4.8
O=C(Oc1c(CN2CCOCC2)cc(Cl)c2cccnc12)c1ccc(F)cc1	+	-1.5	-0.1	4.0	5.0	3.7
COc1ccc(C(C)NCCC(c2ccc(OC(C)C)cc2)c2ccccc2OC)cc1 (centres undefined)	+	1.0	x	3.2	-15.6	x
CCOC(=O)C1Nc2ccccc2C2C(O)C(O)CC12 (centres undefined)	+	0.5	-21.0	13.1	-6.2	-1.9
COCCn1c(SCC(=O)c2ccc3c(c2)OCCO3)nnc1-c1ccco1	i	-0.1	-0.2	2.8	97.5*	2.7
CC1(c2ccccc2)NC(=O)N(CC(=O)Nc2ccc(Cl)c(S(=O)(=O)N3CCCCC3)c2)C1=O (centres undefined)	+	12.2	-3.2	-3.7	-27.9	-2.7
